Data taken from PubChem BioAssay (EPA / NIEHS).
Records with an inconclusive call do not appear. Active and inactive are the calls of the source. How the source made its calls, unless noted: active means hit-call score of the fitted dose curve at least 0.9, where 1 is the maximum; inconclusive means response in the unintended direction; inactive means score below 0.9.

Assays:
[1] = CCTE_Mundy_HCI_Cortical_Synap_Neur_Matur_BPCount: CCTE's Synaptogenesis and Neurite Maturation Assay in rat cortical cells for Branch Point Count, Mundy Lab (AID 2284211; active means hit-call score of the fitted dose curve at least 0.9, where 1 is the maximum; inactive means score below 0.9)
Outline: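 HCI read-out of branch points from MAP2/synaptophysin/Hoechst immunofluorescence; rat cortical cultures, AraC DIV 5, dosing DIV 7, fixed DIV 12; fit in positive direction vs DMSO baseline.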

[2] = CCTE_Mundy_HCI_Cortical_NOG_NeuriteCount: CCTE's Neurite Outgrowth Assay in rat cortical cells for Neurite Count, Mundy Lab (AID 2284212; active means hit-call score of the fitted dose curve at least 0.9, where 1 is the maximum; inactive means score below 0.9;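 further: cells fixed about two days after chemical exposure began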)
Outline: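 Rat cortical primary cells; compound added 2 h post-plating, 1/10 dilution of working solution. Anti-betaIII-tubulin/AF488 ICC; ArrayScan neurite count vs DMSO.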

[3] = CCTE_Mundy_HCI_Cortical_Synap_Neur_Matur_NeuriteCount: CCTE's Synaptogenesis and Neurite Maturation Assay in rat cortical cells for Neurite Count, Mundy Lab (AID 2284222; active means hit-call score of the fitted dose curve at least 0.9, where 1 is the maximum; inactive means score below 0.9;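 further: exposure from day 7 to day 12 in vitro with readout at day 12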)
Outline: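 Chemical exposure runs DIV 7–12 in rat cortical cultures, glia suppressed by AraC at DIV 5; measurement is at DIV 12. Imaging-derived neurite counts are fitted against DMSO baseline.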

[4] = CCTE_Mundy_HCI_hNP1_Pro_ResponderAvgInten: CCTE's Proliferation Assay in human neuroprogenitor cells, Mundy Lab (AID 2284224);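 further: human neural progenitor cells hNP1 derived from WA09 embryonic stem cells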
Outline: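 Proliferation was scored as BrdU labelling intensity in human neural progenitors derived from WA09 embryonic cells, measured 26.25 hours after chemical dosing. Activity was fitted relative to DMSO.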

[5] = CCTE_Mundy_HCI_Cortical_NOG_BPCount: CCTE's Neurite Outgrowth Assay in rat cortical cells for Branch Point Count, Mundy Lab (AID 2284237; active means hit-call score of the fitted dose curve at least 0.9, where 1 is the maximum; inactive means score below 0.9;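 on AC50: branch points counted about two days after chemical exposure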)
Outline: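 Measured 50.33 h after dosing, this morphology endpoint uses rat primary cortical cultures labelled for betaIII-tubulin. Branch points are quantified by high-content imaging, with DMSO as negative control and baseline.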

[6] = IUF_NPC5_oligodendrocyte_differentiation_120hr: Leibniz Research Institute for Environmental Medicine (IUF) 120-hour Oligodendrocyte Differentiation Assay (NPC5) (AID 2284304);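 further: primary human fetal neural progenitor spheres plated to migrate and differentiate; share of O4-positive cells among Hoechst nuclei found by CNN image analysis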
Outline: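 Oligodendrocyte differentiation was scored after 120 h as the O4-positive share of Hoechst-stained nuclei across the neurosphere migration area, using a trained convolutional neural network on high-content fluorescence images. Human fetal neural progenitor spheres were dosed from day 0, normalised to DMSO.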

[7] = CCTE_Mundy_HCI_iCellGluta_NOG_NeuriteLength: CCTE's Neurite Outgrowth Assay in iCellGluta cells for Neurite Length, Mundy Lab (AID 2284318)
Outline: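 Automated high-content imaging of betaIII-tubulin (Alexa Fluor-488) and Hoechst-stained cells gave neurite length, normalized to the DMSO baseline.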

[8] = IUF_NPC1_cytotoxicity_72hr: Cytotoxicity Assessment at 72 hours in the Leibniz Research Institute for Environmental Medicine (IUF) Neural Progenitor Cell Proliferation Assay (NPC1) (AID 2284332);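 further: rising LDH signal means more cytotoxicity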
Outline: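 Cytotoxicity by LDH membrane-integrity assay on medium supernatants, fluorescence via resazurin reduction, after 3-day single exposure of primary hNPC spheres at 37C, pH 7.2-7.6 with growth factors. Fitted upward against baseline.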

[9] = CCTE_Mundy_HCI_iCellGluta_NOG_NeuronCount: CCTE's Neurite Outgrowth Assay in iCellGluta cells for Neuron Count, Mundy Lab (AID 2284340);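 further: cells fixed about 48 h after compound addition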
Outline: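 Neuron count read by automated high-content imaging of Hoechst 33342 and betaIII-tubulin/Alexa Fluor-488 labelling in human iPSC glutamatergic neurons. Activity fitted relative to DMSO.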

[10] = CCTE_Harrill_HTTr_CellCount_MCF7: CCTE's Cell Proliferation Assessment for the High-Throughput Transcriptomics (HTTr) Platform, Harrill Lab (AID 2284012);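 further: cells exposed to compound for six hours; intended direction is loss of nuclei count meaning fewer cells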
Outline: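 Cell count from high-content imaging of Hoechst-labeled nuclei serves as viability/growth readout. Chemicals were applied to MCF-7 cells in eight concentrations for six hours, with fitting in both directions relative to DMSO.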

[11] = CCTE_Mundy_HCI_Cortical_Synap_Neur_Matur_NeuronCount: CCTE's Synaptogenesis and Neurite Maturation Assay in rat cortical cells for Neuron Count, Mundy Lab (AID 2284242);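 further: hits reduce neuron count versus DMSO baseline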
Outline: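 Neuron counts come from automated high-content imaging of Hoechst nuclei and MAP2/synaptophysin immunostaining at DIV 12, with loss of signal judged against DMSO. Cultures of rat cortical cells had glial growth arrested by AraC at DIV 5; chemical exposure began DIV 7.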

[12] = IUF_NPC4_neurite_area_120hr: Leibniz Research Institute for Environmental Medicine (IUF) 120-hour Neuronal Morphology Assay for Neurite Area (NPC4) (AID 2284305)
Outline: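 Neurite area (pixels, nuclei excluded) of TUBB3-positive neurons from hNPC spheres differentiating 5 days under continuous exposure at 37 C, 5% CO2. High-content imaging; loss of signal versus DMSO control across 7 concentrations.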

[13] = UKN5_HCS_SBAD2_cell_viability: Viability Assessment in the University of Konstanz (UKN) Leist Lab Neurite Outgrowth Assay in human iPSC-derived immature Dorsal Root Ganglia Neurons (UKN5) (AID 2284056; active means hit-call score of the fitted dose curve at least 0.9, where 1 is the maximum; inactive means score below 0.9)
Outline: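 iPSC-derived immature peripheral neurons (SBAD2) seeded on Matrigel with CHIR99021, SU5402 and DAPT, dosed 1 h later for 24 h. Viability from Hoechst H-33342 and calcein-AM live staining, high-content imaging; bidirectional fit versus DMSO.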

[14] = UKN5_HCS_SBAD2_neurite_outgrowth: University of Konstanz (UKN) Leist Lab Neurite Outgrowth Assay in human iPSC-derived immature Dorsal Root Ganglia Neurons (UKN5) (AID 2284070; active means hit-call score of the fitted dose curve at least 0.9, where 1 is the maximum; inactive means score below 0.9); settings: actives raise or lower the signal
Outline: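 Neurite area from calcein-AM high-content images after 24 h exposure (staining included), with H-33342 for viability, fitted both directions against DMSO. Cells: thawed immature SBAD2 peripheral neurons, 100.000 cells/cm2, with CHIR99021, SU5402, DAPT; dosing 1 h after seeding.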

[15] = UKN4_HCS_LUHMES_neurite_outgrowth: University of Konstanz (UKN) Leist Lab Neurite Outgrowth Assay in human LUHMES cells (UKN4) (AID 2284206; active means hit-call score of the fitted dose curve at least 0.9, where 1 is the maximum; inactive means score below 0.9); settings: actives raise or lower the signal
Outline: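 After 24 h compound treatment beginning shortly after replating of 2-day-differentiated LUHMES cells, calcein-AM and H-33342 live staining allowed high-content imaging of neurite area and viability. Fitted bidirectionally against DMSO.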

[16] = UKN4_HCS_LUHMES_cell_viability: Viability Assessment in the University of Konstanz (UKN) Leist Lab Neurite Outgrowth Assay in human LUHMES cells (UKN4) (AID 2284232; active means hit-call score of the fitted dose curve at least 0.9, where 1 is the maximum; inactive means score below 0.9)
Outline: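 Viability was read by high-content imaging of calcein-AM/H-33342-stained cells after 24 h toxicant exposure, staining included. Cells: human LUHMES on day 2 of dopaminergic differentiation, dosed shortly after attachment; DMSO baseline, bidirectional curve fitting.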

[17] = CCTE_Harrill_HTTr_Apoptosis_MCF7: CCTE's 6-hour Apoptosis Assessment for the High-Throughput Transcriptomics (HTTr) Platform, in MCF-7 cells cultured in DMEM + 10% fetal bovine serum, Harrill Lab (AID 2284011; active means hit-call score of the fitted dose curve at least 0.9, where 1 is the maximum; inactive means score below 0.9)
Outline: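 MCF-7 (DMEM + 10% FBS), 384-well; 8-pt dilution series, 6 h chemical exposure; caspase-3/7 activation via CellEvent Caspase 3/7 Green, HCI; bidirectional fit vs DMSO.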

Measured: AC50

CC1(C)[C@@H](C=C(Cl)Cl)[C@@H]1C(=O)O[C@@H](C#N)c1ccc(F)c(Oc2ccccc2)c1
inactive: [1] | [2] | [3] | [4] | [5] | [6] | [7] | [8] | [9]

O=S1OC[C@@H]2[C@H](CO1)[C@]1(Cl)C(Cl)=C(Cl)[C@]2(Cl)C1(Cl)Cl (stereo partly drawn)
inactive: [10]

Cn1nc(C(F)(F)F)c(CS(=O)(=O)C2=NOC(C)(C)C2)c1OC(F)F
inactive: [3] | [4] | [6] | [8] | [9]
active: [1] 15.1 µM | [2] 84.9 µM | [5] 77.1 µM | [11] 31.3 µM | [12] 50.1 µM | [7] 50 µM

C/C(=C/C=C/[C@@H](C)C(=O)O)[C@H]1CN[C@H](C(=O)O)[C@H]1CC(=O)O
inactive: [13] | [14] | [15] | [16] | [8]

COCCOC(C)=O
inactive: [10]

Clc1c(Cl)c(Cl)c2c(c1Cl)Oc1c(Cl)c(Cl)c(Cl)c(Cl)c1O2
inactive: [17] | [10]

CNC(=O)Oc1cccc(C(C)C)c1
inactive: [17] | [10]

[O-][Cl+3]([O-])([O-])O
inactive: [13] | [14] | [15] | [16] | [6] | [12] | [8]
